Experimental data from the supplement of paper PMC5919970.
Counter-ions that a name gives are not always drawn. The full ranking holds about 2,000 compounds; the median of “fractional viability relative to vehicle” is about 0.92, and the lowest 2% start at about 0.11. For the sample, the lowest values were picked, then their nearest neighbours and some compounds at random.

System: TYKNU
Assay: fractional viability relative to vehicle; TYKNU is a high-grade serous ovarian cancer line; higher = less growth inhibition
Settings: 72 h, genotype: OPA1 knockout (sgOPA1 #2)
Method in brief: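 TYKNU control cells or lentiCRISPRv2 knockout derivatives were seeded at 500 cells per well into drug-stamped 384-well plates holding a ~2100-compound library at 2 or 10 μM, in duplicate. Cells were grown at 37 °C in 5% CO2 in RPMI 1640 with 10% FBS, and drug treatment lasted 72 h. Viability was read by Cell Titer Glo luminescence. Duplicate treatment wells were averaged and normalised to duplicate control wells from the same plate position.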

Compound | fractional viability (2uM) | fractional viability (10uM)
Oc1nc(-c2ccc(C(F)(F)F)cc2)nc2c1CSCC2 | 1.13 | 0.683
CC(O)c1cc(C(=O)N[C@@H](C)Cn2ccc(-c3ccc(C#N)c(Cl)c3)n2)n[nH]1 (some centres not stated) | 0.945 | 1.06
COc1cc2ncnc(Sc3nnc(C)s3)c2cc1OC | 0.789 | 0.16
Cc1cc(Nc2ncc(Cl)c(Nc3ccccc3S(=O)(=O)C(C)C)n2)c(OC(C)C)cc1C1CCNCC1 | 0.376 | 0.0286
NC(=O)c1cccc2[nH]c(-c3ccc(C4CCCN4)cc3F)nc12 (configuration not stated) | 0.735 | 0.788
O=C(c1ccc(C(=O)N2CCC(N3CCCC3)CC2)c(Nc2ccccc2)c1)N1CCC(N2CCCC2)CC1 | 0.924 | 0.857
Cc1cc(Nc2ccc(NC(=O)c3ccc(Nc4ccnc5ccccc45)cc3)cc2)nc(N)n1 | 0.043 | 0.0318
CCCCc1oc2ccccc2c1C(=O)c1cc(I)c(OCCN(CC)CC)c(I)c1 [Amiodarone HCl] | 0.994 | 0.867
O=C(O)c1ccc(-c2c[nH]c3ncc(-c4ccccc4)cc23)cc1C1CCCC1 | 0.98 | 1.11
COC[C@H](NC(=O)c1cnc(C)s1)C(=O)N[C@@H](COC)C(=O)N[C@@H](Cc1ccccc1)C(=O)[C@@]1(C)CO1 [Oprozomib (ONX 0912)] | 0.153 | 0.136
CCN(CC)CCN(Cc1ccc(-c2ccc(C(F)(F)F)cc2)cc1)C(=O)Cn1c(SCc2ccc(F)cc2)nc(=O)c2c1CCC2 | 0.76 | 0.0367
CCCc1cc2c(N3CCN(C4=NCC(C)(C)S4)CC3)ncnc2s1 [MI-2 (Menin-MLL Inhibitor)] | 0.828 | 0.711
Cc1nc(C#Cc2ccnc(Cl)c2)c(C)n1-c1ccc(OC(F)(F)F)cc1 | 1.08 | 0.815
N#C/C(=C1/SC[C@@H](c2ccc(Cl)cc2Cl)S1)n1ccnc1 [Luliconazole] | 0.989 | 0.818
O=C(O)c1cc(=O)c2ccccc2o1 [Chromocarb] | 0.872 | 0.816
C[C@H](Nc1ncnc2nc[nH]c12)c1cc2cccc(Cl)c2c(=O)n1-c1ccccc1 | 0.926 | 1.05
CCn1c(-c2nonc2N)nc2c(C#CC(C)(C)O)ncc(OC[C@H]3CCCNC3)c21 | 1.01 | 0.698
C=CC(=O)Nc1cccc(Oc2nc(Nc3ccc(N4CCN(C)CC4)cc3OC)ncc2Cl)c1 | 0.964 | 0.766
COc1cc(N2CCC(N)CC2)ccc1Nc1ncc(Cl)c(-c2c[nH]c3ccccc23)n1 | 0.672 | 0.177
CN1CCC(Nc2nc(Nc3ccc(Oc4ccccc4)cc3)c3c(=O)[nH]cc(Br)c3n2)CC1 | 0.289 | 0.0528
CC1=CC(=O)c2ccccc2C1=O [Menadione] | 0.94 | 0.75
CCC1C/C(=C\c2cccnc2)C(=O)/C(=C/c2cccnc2)C1 (configuration not stated) | 0.442 | 0.189
COc1cccc(-n2c(=O)[nH]c3cc(Cl)n(-c4ccc(-c5cccc(OC)c5O)cc4)c3c2=O)c1 | 0.827 | 0.807
O=C1NC(=O)/C(=C/c2ccc(-c3ccc(F)cc3O)o2)S1 | 0.814 | 0.742

Compound | fractional viability (2uM) | fractional viability (10uM)
O=C(CCCCCCC(=O)Nc1ccc([C@H]2O[C@@H](CSc3nc(-c4ccccc4)c(-c4ccccc4)o3)C[C@@H](c3ccc(CO)cc3)O2)cc1)NO [Tubacin] | 1.06 | 0.628
COc1nc(OCc2cccc(-c3ccccc3)c2C)ccc1CNCCNC(C)=O [PD-1/PD-L1 inhibitor 2] | 0.912 | 0.487
O=C1[C@H](Cc2ccc(O)cc2)N2C(=O)CCN(C(=O)NCc3ccccc3)[C@H]2CN1Cc1cccc2ccccc12 | 0.962 | 0.449
NNC(=O)c1ccncc1 [Isoniazid] | 1.01 | 1.08
Cc1noc(C)c1-c1ccc(-c2cc(C(N)=O)c(NC(N)=O)s2)c(O[C@H]2CCNC2)c1 | 0.847 | 0.778
CCS(=O)(=O)N1CCN(c2ccc(Nc3ncc(C(N)=O)c(NC4CC4)n3)cc2)CC1 | 0.781 | 0.496
O=C(O)CSc1cc(NS(=O)(=O)c2ccc(Br)cc2)c2ccccc2c1O | 0.835 | 0.365
Cc1nc(N(C)C(=O)Cc2ccc(-c3ccccn3)cc2)sc1S(N)(=O)=O [Pritelivir (BAY 57-1293)] | 0.924 | 0.791
Cn1c(=O)c(F)c(Nc2ccc(I)cc2F)c2c(=O)n(C[C@@H](O)CO)cnc21 | 0.516 | 0.403
O=C1NCCCc2c1oc1ccc(O)cc21 | 1.1 | 1.15
C[C@H]1COC2=C1C(=O)C(=O)c1c2ccc2c1CCCC2(C)C [Cryptotanshinone] | 0.361 | 0.0832
Nc1ccc(-c2ccc3ncc4ccc(=O)n(-c5cccc(C(F)(F)F)c5)c4c3c2)cn1 [Torin 2] | 0.36 | 0.363
O=C(NO)c1cccc(C(=O)NCCc2ccccc2)c1 | 0.926 | 0.933
CS(=O)(=O)CCNCc1ccc(-c2ccc3ncnc(Nc4ccc(OCc5cccc(F)c5)c(Cl)c4)c3c2)o1 | 1.05 | 0.369
Cc1ccc(CNc2ncnc3ccc(-c4ccc(CO)o4)cc23)o1 | 0.989 | 1.02
C[C@H]1O[C@@H](O[C@H]2[C@@H](O)C[C@H](O[C@H]3[C@@H](O)C[C@H](O[C@H]4CC[C@@]5(C)[C@H](CC[C@@H]6[C@@H]5C[C@@H](O)[C@]5(C)[C@@H](C7=CC(=O)OC7)CC[C@]65O)C4)O[C@@H]3C)O[C@@H]2C)C[C@H](O)[C@@H]1O [Digoxin] | 0.141 | 0.0738
Cc1cc(C)nc(NS(=O)(=O)c2ccc(NC(=S)NC(=O)COc3ccc(Br)cc3Cl)cc2)n1 | 0.956 | 0.803
Cn1cc(-c2cnn3c(N)c(Br)c([C@@H]4CCCNC4)nc23)cn1 | 0.571 | 0.814
COc1cc2/c(=N/c3ccc(Br)cc3F)nc[nH]c2cc1OCC1CCN(C)CC1 [Vandetanib (ZD6474)] | 1.31 | 0.638
COC(=O)c1ccc2c(c1)[nH]c1ncnc(NCCCN3CCCCC3)c12 | 0.785 | 0.985
CCOc1cc(C(C)(C)C)ccc1C1=N[C@@](C)(c2ccc(Cl)cc2)[C@@](C)(c2ccc(Cl)cc2)N1C(=O)N1CCN(CCCS(C)(=O)=O)CC1 | 0.49 | 0.469
c1cc(-c2cnn3cc(-c4ccc(N5CCNCC5)cc4)cnc23)c2cccnc2c1 | 0.104 | 0.0761
CC(C)(C)c1ccc(S(=O)(=O)/C=C/C#N)cc1 | 0.357 | 0.0658
CN[C@@H](C)C(=O)N[C@H](C(=O)N1CCC[C@H]1c1nc(C(=O)c2ccc(F)cc2)cs1)C1CCCCC1 | 0.719 | 0.643

Compound | fractional viability (2uM) | fractional viability (10uM)
C=CC(=O)Nc1cc(Nc2nccc(-c3cn(C)c4ccccc34)n2)c(OC)cc1N(C)CCN(C)C | 0.766 | 0.0725
CC(C)C[C@@H](C=O)NC(=O)[C@H](CC(C)C)NC(=O)[C@H](CC(C)C)NC(=O)OCc1ccccc1 | 0.236 | 0.144
C=C1[C@H](CO)[C@@H](O)C[C@@H]1n1cnc2c(=O)[nH]c(N)nc21 [Entecavir Hydrate] | 1.01 | 0.935
CN(C)C(=S)NN=C(c1ccccn1)c1ccccn1 | 0.572 | 0.755
COc1ccc(/C=C\c2cc(OC)c(OC)c(OC)c2)cc1O [Combretastatin A4] | 0.313 | 0.292
CCNC(=O)C#Cc1ccc2c(C(=Nc3ccc(CN(C)C)cc3)c3ccccc3)c(O)[nH]c2c1 | 0.276 | 0.0913
Cc1ccc(Nc2nccc(N(C)c3ccc4c(C)n(C)nc4c3)n2)cc1S(N)(=O)=O [Pazopanib] | 1.14 | 0.605
C[C@H](NC(=O)CCc1nc2ccccc2c(=O)[nH]1)c1ccccc1 | 0.861 | 0.876
C=CC[N+]1([C@H]2C[C@H]3[C@@H]4CC[C@H]5C[C@H](O)[C@@H](N6CCOCC6)C[C@]5(C)[C@H]4CC[C@]3(C)[C@H]2OC(C)=O)CCCC1 [Rocuronium Bromide] | 1.16 | 1.11
Cn1cc(CNCC2CCN(c3ncc(C(=O)NO)cn3)CC2)c2ccccc21 | 0.224 | 0.19
O=C(O)C1=C[C@@H](O)[C@@H](O)[C@H](O)C1 [Shikimic Acid] | 1.04 | 0.875
O=C1C(=O)N(Cc2ccc(Cl)c(Cl)c2)c2ccccc21 [Apoptosis Activator 2] | 0.461 | 0.287
Cc1ccc(S(=O)(=O)c2ccc([N+](=O)[O-])o2)cc1 | 0.0667 | 0.0291
NC(CO)(CO)CO [Trometamol] | 0.883 | 0.842
COc1ccc(-n2c(SCCCN3C(=O)c4cccc5cccc(c45)C3=O)nnc2-c2ccncc2)cc1 | 0.913 | 0.874
CCS(=O)(=O)Nc1ccc2c(c1)/C(=C(/Nc1ccc(CN3CCCCC3)cc1)c1ccccc1)C(=O)N2 [Hesperadin] | 0.544 | 0.113
CCOC(=O)[C@@H](N)Cc1ccc(-c2cc(O[C@H](c3ccc(Cl)cc3-n3ccc(C)n3)C(F)(F)F)nc(N)n2)cc1 [Telotristat Etiprate (LX 1606 Hippurate)] | 0.935 | 0.335
CCOc1nc2cccc(C(=O)O)c2n1Cc1ccc(-c2ccccc2-c2noc(=O)[nH]2)cc1 [Azilsartan] | 0.997 | 1.12
N#Cc1ccc(-c2c(-c3ncn[nH]3)sc(N3CCOCC3)c2C#N)c(F)c1 | 0.737 | 0.572
OCCn1cc(-c2ccc3c(c2)CC/C3=N\O)c(-c2ccncc2)n1 | 1.14 | 0.942
O=C(NC1CCN(CCCCC2(C(=O)NCC(F)(F)F)c3ccccc3-c3ccccc32)CC1)c1ccccc1-c1ccc(C(F)(F)F)cc1 [Lomitapide Mesylate] | 0.887 | 0.0779
Cc1c(C(=O)NN2CCCCC2)nn(-c2ccc(Cl)cc2Cl)c1-c1ccc(I)cc1 | 0.982 | 0.754
NC(=O)c1nc(F)cnc1O [Favipiravir (T-705)] | 0.744 | 0.765
